{"source": "PubChem BioAssay", "data": [{"assay": "JC-1 mitochondrial signal, unstimulated myeloma cells – cell-based, JC-1 fluorescence, RPMI8226, 24 h, 100 nL compound, profiling panel (AID 1169); also: test concentration not given here", "conditions": "JC-1 mitochondrial potential fluorescence, higher = more signal", "values": [{"smiles": "C=C(COC)/C(=C/C[C@@H](OC(C)=O)c1ccc(CO)o1)c1cnc2ccccc2c1", "z-score": -0.33}, {"smiles": "COc1ccc(C#Cc2ccc3c(c2)[C@]2(C(=O)N3)[C@H](c3ccccc3OCCO)N3[C@H](c4ccccc4)[C@H](c4ccccc4)OC(=O)[C@H]3[C@@H]2C(=O)O)cc1", "z-score": -0.93}, {"smiles": "COc1ccc([Si](C)(C)[C@@H]2[C@@H](CC(=O)N3Cc4ccccc4C[C@H]3CO)O[C@]3(C(=O)N(C)c4c(Br)cc(C)cc43)[C@H]2C)cc1", "z-score": -0.976}, {"smiles": "C=C(CCCC)C(=O)CC[C@@H](OC(=O)c1cccnc1)c1ccc(CO)o1", "z-score": 0.736}, {"smiles": "Cc1ccc(S[C@]2(C(=O)NCC(C)C)CC(=O)N(Cc3cc(C(F)(F)F)cc(C(F)(F)F)c3)[C@@H]2c2ccc(CO)cc2I)cc1", "z-score": -0.39}, {"smiles": "CO[C@H]1O[C@H](CO)[C@@H](OC(=O)Nc2ccc(Br)cc2)[C@H](OC(=O)c2cc3ccccc3[nH]2)[C@H]1OC(=O)c1cc2ccccc2[nH]1", "z-score": -0.589}, {"smiles": "CCc1oc(CC[C@@H](CO)NC(=O)NCCn2cc(C3(O)CCCCC3)nn2)c(C(=O)OC)c1C(=O)OC", "z-score": 0.756}, {"smiles": "COc1ccc(C(=O)Nc2ccc(CN3C(=O)[C@@]4(O[C@@H](CCn5cc([C@H](O)c6ccccc6)nn5)[C@H]([Si](C)(C)c5ccc(OC)cc5)[C@H]4C)c4ccccc43)cc2)cc1", "z-score": -1.1}, {"smiles": "Cc1ccc(C(C)CC(O)C2C=CC3C(=O)N(c4ccccc4)C(=O)C3N2Nc2ccc([N+](=O)[O-])cc2)o1", "note": "(stereo not given)", "z-score": -0.0508}, {"smiles": "COCCCNC(=O)[C@@]1(Cc2ccccc2N=[N+]=[N-])N=C(c2ccc(OCCCO)cc2)O[C@H]1c1ccccc1N=[N+]=[N-]", "z-score": -1.22}, {"smiles": "COCCOC(=O)N1C(=O)[C@@]2(c3cc(C#Cc4ccc(OC)cc4)ccc31)[C@H](c1ccccc1OCCO)N1[C@H](c3ccccc3)[C@H](c3ccccc3)OC(=O)[C@H]1[C@@H]2C(=O)N1CCN(c2ncccn2)CC1", "z-score": -0.72}, {"smiles": "COc1cc2c(cc1OC)CN(C(=O)[C@H]1[C@@H]3C(=O)O[C@@H](c4ccccc4)[C@@H](c4ccccc4)N3[C@@H](c3ccc(O)cc3)[C@]13C(=O)Nc1ccc(C#CC4=CCCCC4)cc13)CC2", "z-score": -0.243}, {"smiles": "CCCCc1cn(C[C@H](Cc2ccccc2)NC(=O)N[C@H](CO)CCc2oc(C(C)=O)c(C(=O)OC)c2C(=O)OC)nn1", "z-score": 0.24}, {"smiles": "CN(C)C(=O)[C@]1(Cc2ccccc2N=[N+]=[N-])N=C(c2ccc(OCCCO)cc2)O[C@@H]1c1ccccc1", "z-score": -1.1}, {"smiles": "C=CCNC(=O)[C@@H]1[C@H]2C(=O)O[C@H](c3ccccc3)[C@H](c3ccccc3)N2[C@H](c2ccc(OCCO)cc2)[C@@]12C(=O)Nc1ccc(C#CCCO)cc12", "z-score": -0.591}, {"smiles": "[N-]=[N+]=NCc1ccccc1C[C@]1(C(=O)N2CCOCC2)N=C(c2ccc(OCCCO)cc2)O[C@H]1c1ccccc1N=[N+]=[N-]", "z-score": -1.1}, {"smiles": "C=CCNC(=O)[C@H]1[C@@H]2C(=O)O[C@@H](c3ccccc3)[C@@H](c3ccccc3)N2[C@@H](c2ccc(OCCO)cc2)[C@]12C(=O)Nc1ccc(C#CC3=CCCCC3)cc12", "z-score": -1.13}, {"smiles": "COC(=O)[C@@]1(Cc2ccc(OC)cc2)[C@H]2c3cc(C(=O)N4CCCC4)n(Cc4ccccc4)c3C[C@H]2CN1C(=O)c1ccccc1", "z-score": -0.933}, {"smiles": "CCCC[C@@H]1C[C@H]1[C@@H](NC(=O)c1ccco1)c1ccc(C(=O)OC)cc1", "z-score": -0.705}, {"smiles": "C=CCOC(=O)[C@H]1[C@@H]2C(=O)O[C@@H](c3ccccc3)[C@@H](c3ccccc3)N2[C@@H](c2ccc(OCCOC(=O)[C@H]3C[C@H]4C(=O)N[C@@H](CC(C)C)C(=O)N4[C@H]3c3ccc(O)cc3)cc2)[C@]12C(=O)Nc1ccc(I)cc12", "z-score": -0.418}, {"smiles": "COC(=O)c1c(CC[C@@H](CO)NC(=O)N[C@@H](C)Cn2cc(C3(O)CCCCC3)nn2)oc(C(C)=O)c1C(=O)OC", "z-score": -0.44}, {"smiles": "CC(C)N1C(=O)[C@@]2(Cc3ccccc31)c1ccccc1C(=O)N(C1CCCCC1)[C@H]2c1ccc(CO)cc1", "z-score": 0.378}, {"smiles": "CN(C)CCCNC(=O)[C@@]1(c2ccc([N+](=O)[O-])cc2)CC(=O)N(C2CCCCC2)[C@@H]1c1ccc(CO)cc1I", "z-score": -0.952}, {"smiles": "CCOC(=O)C[C@H]1[C@H](OC(=O)c2ccc(C(=O)c3ccccc3)cc2)[C@@H](NC(=O)c2ccc(-c3ccccc3)cc2)c2cc(OCCCO)ccc2N1C(=O)c1ccccc1", "z-score": 0.884}, {"smiles": "C=CCNC(=O)[C@@H]1[C@H]2C(=O)O[C@H](c3ccccc3)[C@H](c3ccccc3)N2[C@H](c2ccc(OCCO)cc2)[C@@]12C(=O)Nc1ccc(C#Cc3ccc(OC)cc3)cc12", "z-score": -0.592}]}]}
